Test results published in the supplement of paper PMC4840960.
Counter-ions that a name gives are not always drawn.

tested on: E18 rat cortical neuron-glia co-culture; assay: myelination (MBP fiber length per Olig2+ nucleus), % of 1 µM DAPT response (DMSO = 0) (% of DAPT); higher = more myelination, active = 50 or more; settings: 5 µM; treatment time: 8 days (DIV5-DIV13)
Summary of the method: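 Library compounds at 1 or 5 µM in myelination medium were applied from DIV5 to DIV13 to papain-dissociated E18 rat cortical co-cultures seeded at 20,000 cells/well on poly-d-lysine/laminin 96-well plates. Fixed cells (4 % paraformaldehyde) were immunostained for MBP and Olig2 with DAPI, and four 10X fields were analysed in each duplicate well. Continuous straight MBP fiber length per Olig2+ nucleus was set to 0 for 0.1 % DMSO and to 100 for a 1 µM positive control.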

Compound	myelination
COc1c(N2C[C@@H]3CCCN[C@@H]3C2)c(F)cc2c(=O)c(C(=O)O)cn(C3CC3)c12 [Moxifloxacin]	-17.6 (inactive)
O=C1CN2Cc3c(ccc(Cl)c3Cl)N=C2N1 [Anagrelide hydrochloride]	-10 (inactive)
Cc1c(OCC(F)(F)F)ccnc1C[S+]([O-])c1nc2ccccc2[nH]1 (centres undefined) [Lansoprazole]	65.6
CCOC(=O)O[C@]1(C(=O)OCCl)CC[C@H]2[C@@H]3CCC4=CC(=O)C=C[C@]4(C)[C@H]3[C@@H](O)C[C@@]21C [Loteprednol etabonate]	-1.58 (inactive)
